Screening results as filed in PubChem.
Rows were chosen to be rich in hits. Some 0.5% of all compounds tested hit in one or more screens of this group.
E coli growth-1: E. coli growth inhibition. Escherichia coli growth, OD600, 23 h; active compounds read low. OD600 absorbance (test concentration not listed). hit rate 0.21% among 330,000;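 active = OD600 absorbance below the run mean of sample wells minus 3.6 SD, in any replicate, cut at about 0.56 in these data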
Tat export inh: E. coli Tat transport inhibition. hit rate 0.036% among 340,000. E. coli MC4100 TorA-mCherry Tat export, fluorescence. inhibition, % at 10 µM;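 active = mean replicate inhibition at least 50% and at least half of replicates individually reaching 50%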;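 note: exported cargo escapes ClpAP degradation while cytoplasmic cargo is degraded and loses fluorescence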
phage Ecoli inh: E. coli growth loss with phage present; hit rate 0.26% among 360,000; growth absorbance; AID 651602; inhibition, % at 11.9 µM; in the data active = inhibition above about 11%
AddAB inh: less growth of phage-infected E. coli with AddAB; E. coli expressing H. pylori AddAB, absorbance growth; inhibition, % at 11.9 µM; hit rate 0.29% among 330,000; in the data active = inhibition above about 12%
E coli growth-2: bacterial growth inhibition, counter-screen for AddAB inhibitors; E. coli V3065 growth, OD600 absorbance, 18 h; inhibition, % at 11.9 µM; hit rate 0.27% among 330,000; AID 449728;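 active = inhibition above the campaign's mean inhibition across all tested compounds plus 3 SD, cut at about 9.9% in these data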;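 note: uninfected addAB+ strain grown without phage in ampicillin broth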
RecBCD conf: growth loss of phage-infected V66 E. coli, RecBCD confirmation screen. shares compounds with phage Ecoli inh. E. coli V66 + T4 2- phage, growth OD. inhibition, % at 11.9 µM. hit rate 45% among 890;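 active = mean inhibition over triplicates exceeding the hit threshold derived in the original primary screen, cut at about 11% in these data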
Ecoli viability: inhibits E. coli viability, flagging RecBCD hits as nonselective; shares compounds with phage Ecoli inh; inhibition, % at 11.9 µM; absorbance (OD) growth; AID 651983; hit rate 29% among 890; in the data active = inhibition above about 20%;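 note: E. coli strain V66 grown with compound alone and no phage infection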
AddAB counter: growth loss of phage-infected AddAB E. coli, RecBCD counter-screen; shares compounds with phage Ecoli inh; E. coli expressing H. pylori AddAB + T4 phage, OD growth; gene 2 mutant T4, recBCD-deleted host; inhibition, % at 11.9 µM; hit rate 45% among 890; AID 651984;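 active = mean inhibition above the solvent-only control wells' mean plus 3 SD, cut at about 22% in these data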;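 note: higher means less bacterial growth from phage killing when AddAB is blocked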
Large screens that a line does not name were inactive (follow-up assays come after a bar, where shown).

CC(CC(=O)Nc1ccc(F)cc1)=NNC(=O)COc1ccccc1	none (no result: Tat export inh, phage Ecoli inh, AddAB inh, E coli growth-2)
COc1cccc(-c2cnc(C(O)c3ccc(F)cc3)[nH]2)c1 (stereo not given)	none (no result: E coli growth-1, Tat export inh, AddAB inh, E coli growth-2)
O=C(NNC(=O)c1ccc2c(c1)OCO2)NC12CC3CC(CC(C3)C1)C2	phage Ecoli inh 13 | RecBCD conf inactive | Ecoli viability inactive | AddAB counter inactive
CN(C)c1nc(NN=Cc2ccccc2O)nc(Nc2ccc(F)cc2)n1	none (no result: Tat export inh, phage Ecoli inh, AddAB inh, E coli growth-2)
CN(C)CCOc1ccc2c(c1)C(=O)C(=Cc1ncc([N+](=O)[O-])n1C)C2	phage Ecoli inh 95 (no result: E coli growth-1, Tat export inh, AddAB inh, E coli growth-2) | RecBCD conf 87 | Ecoli viability 96 | AddAB counter 100
O=[N+]([O-])c1ccc(N2CCN(Cc3ccccc3)CC2)c2c1no[n+]2[O-]	phage Ecoli inh 12 (no result: E coli growth-1, Tat export inh, AddAB inh, E coli growth-2) | RecBCD conf inactive | Ecoli viability inactive | AddAB counter 42
CC1(C)OC(=O)C(=NNc2ccccc2)C(=O)O1	none (no result: E coli growth-1)
O=C(O)c1ccccc1NC(c1ccccc1)c1ccc2cccnc2c1O (stereo not given)	none (no result: E coli growth-1, AddAB inh, E coli growth-2)
CCC(=O)NC(c1ccco1)c1cc(Br)c2cccnc2c1O (stereo not given)	phage Ecoli inh 20 (no result: E coli growth-1, Tat export inh, AddAB inh, E coli growth-2) | RecBCD conf inactive | Ecoli viability inactive | AddAB counter inactive
Cc1c(Cc2ccc3c(c2)OCO3)sc(NC(=O)C(C)(C)C)c1C#N	phage Ecoli inh 100 | RecBCD conf inactive | Ecoli viability inactive | AddAB counter inactive
O=C(O)c1nn(CCSc2ccccc2F)c(=O)c2ccccc12	phage Ecoli inh 37 | RecBCD conf inactive | Ecoli viability inactive | AddAB counter inactive
O=c1c2cc(Br)ccc2nc(-c2ccc(Cl)cc2)n1O	none
C=CCn1c(=O)c(C(=O)NCCc2ccccc2)c(O)c2ccccc21	phage Ecoli inh 13, E coli growth-2 13 | RecBCD conf inactive | Ecoli viability inactive | AddAB counter inactive
CCOC(=O)c1cn(CC)c2cc(N3CCCCC3)c(F)cc2c1=O	none
Cn1cc(S(=O)(=O)N2CCc3ccccc32)cc1C(=O)NC1CCCCC1	phage Ecoli inh 98 | RecBCD conf inactive | Ecoli viability inactive | AddAB counter inactive
Nc1nc(N)c2cc(Sc3ccc(Cl)cc3)ccc2n1	phage Ecoli inh 101 (no result: E coli growth-1, Tat export inh, AddAB inh, E coli growth-2) | RecBCD conf 102 | Ecoli viability 104 | AddAB counter 103
COc1cc(-c2nnc(COC(=O)c3ccc([N+](=O)[O-])o3)o2)cc(OC)c1OC	phage Ecoli inh 12 (no result: E coli growth-1, Tat export inh, AddAB inh, E coli growth-2) | RecBCD conf inactive | Ecoli viability inactive | AddAB counter inactive
CCOC(=O)C=CC(=O)OCC(=O)Nc1ccc(Cl)cn1	none (no result: Tat export inh, phage Ecoli inh, AddAB inh, E coli growth-2)
Cc1ccc(-c2cnc(NCc3cc4c(cc3[N+](=O)[O-])OCO4)n2C)cc1C	phage Ecoli inh 11 | RecBCD conf inactive | Ecoli viability inactive | AddAB counter inactive
Cc1onc(-c2ccccc2)c1C(=O)NN=Cc1ccco1	none (no result: Tat export inh, phage Ecoli inh, AddAB inh, E coli growth-2)
COc1ccccc1NC(c1cccnc1)c1ccc2cccnc2c1O (stereo not given)	none
N#Cc1ccc(-c2ccc(C3Nc4ccccc4C(=O)N3O)o2)cc1 (stereo not given)	none
CN=c1scc(-c2cccs2)n1/N=C/c1ccc(O)c(O)c1O	phage Ecoli inh 13 (no result: E coli growth-1) | RecBCD conf inactive | Ecoli viability inactive | AddAB counter inactive
CCCC(C)=NNC(=O)c1ccccc1O	none (no result: Tat export inh, phage Ecoli inh, AddAB inh, E coli growth-2)
CC(=O)NC(c1ccc(Cl)cc1)c1ccc2cccnc2c1O (stereo not given)	phage Ecoli inh 20 (no result: AddAB inh, E coli growth-2) | RecBCD conf 12 | Ecoli viability inactive | AddAB counter inactive
Cn1ccc(=O)c2cc([N+](=O)[O-])ccc21	phage Ecoli inh 15 (no result: E coli growth-1, Tat export inh, AddAB inh, E coli growth-2) | RecBCD conf inactive | Ecoli viability inactive | AddAB counter 99
CC(=NO)c1ccccc1C(=O)O	none (no result: Tat export inh, phage Ecoli inh, AddAB inh, E coli growth-2)
Cc1cc(C)nc(NS(=O)(=O)c2ccc(NC(=O)Cn3c(=O)oc4ccccc43)cc2)n1	none
COc1nccnc1NS(=O)(=O)c1ccc(N=Cc2c(C)[nH]n(-c3ccc(Cl)cc3)c2=O)cc1	none (no result: Tat export inh)
O=C(CC1CCCC1)NNC(=O)c1ccccc1O	none (no result: E coli growth-1, Tat export inh, AddAB inh, E coli growth-2)
